The supplement of paper PMC7411640
Where a name gives a salt, the structure may show the parent alone.

Tested on: MDA-MB-468
Assay: phospho-S6 immunofluorescence (DAPI-normalised), per-plate z-score; higher = higher phospho-S6 signal (less pathway suppression)
Settings: 24 h
Experimental: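 GPCR-targeted compound library (MedChemExpress HY-L006) tested on MDA-MB-468 PTEN-null TNBC cells in 384-well plates at 0.1, 1 or 10 uM, combined with vehicle, GDC0941 450 nM or lapatinib 1 uM, for 24 h. Phospho-S6 (S240/244) immunofluorescence normalised to DAPI and expressed as a per-plate z-score; values are the mean of biological triplicates.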

Row | Compound | phospho-S6 immunofluorescence (z-score) (co-treatment: GDC0941 450 nM) | phospho-S6 immunofluorescence (z-score) (co-treatment: lapatinib 1 uM) | phospho-S6 immunofluorescence (z-score) (co-treatment: vehicle)
1 | C[C@]12CCC(=O)C=C1CC[C@@H]1[C@@H]2CC[C@@]2(C)[C@H]1CC[C@]2(O)C(=O)CO [Cortodoxone] (compound 10 µM) | -0.95 | 1.37 | -0.43
2 | COc1cc(/C=C/C(=O)NCCn2c(C(F)(F)F)cc3ccccc32)cc(OC)c1OC (compound 10 µM) | -3.69 | -6.85 | -8.39
3 | Cc1ccc(C(=O)Nc2ccc(S(=O)(=O)O)c3cc(S(=O)(=O)O)cc(S(=O)(=O)O)c23)cc1NC(=O)c1cccc(NC(=O)Nc2cccc(C(=O)Nc3cc(C(=O)Nc4ccc(S(=O)(=O)O)c5cc(S(=O)(=O)O)cc(S(=O)(=O)O)c45)ccc3C)c2)c1 [Suramin (sodium salt)] (compound 10 µM) | 0.54 | 1.39 | -0.09
4 | O=C1CC2(CCCC2)CC(=O)N1CCCCN1CCN(c2ncccn2)CC1 [Buspirone (hydrochloride)] (compound 10 µM) | 0.3 | 0.17 | 0.69
5 | CCNC(=O)[C@@H]1CCCN1C(=O)[C@H](CCCNC(=N)N)NC(=O)[C@H](CC(C)C)NC(=O)[C@@H](COC(C)(C)C)NC(=O)[C@H](Cc1ccc(O)cc1)NC(=O)[C@H](CO)NC(=O)[C@H](Cc1c[nH]c2ccccc12)NC(=O)[C@H](Cc1cnc[nH]1)NC(=O)[C@@H]1CCC(=O)N1 [Buserelin (Acetate)] (compound 10 µM) | 0.78 | 0.63 | 0.53
6 | c1ccc2c(CC3=NCCN3)cccc2c1 [Naphazoline (hydrochloride)] (compound 10 µM) | -0.78 | 0.03 | 0.05
